# Assay results taken from PMC7862700, “An all-to-all approach to the identification of sequence-specific readers for epigenetic DNA modifications on cytosine”.
# Key:
# Test in all cases: DAPPL (digital affinity profiling via proximity ligation, sequencing); 10 mM Tris-HCl pH 7.5, 50 mM NaCl, 1 mM DTT, 4% glycerol, room temperature, 30 min; GST-TFs on glutathione beads, 16-mer random dsDNA library, 0.1% formaldehyde crosslink after washing; high values mean tight binding
# FLI1 = biological target: T1, FLI1 (Homo sapiens, UniProt Q01543 1-452); conditions: protein: recombinant; tags: N-terminal GST; dsDNA, one strand shown
# T1 sequence: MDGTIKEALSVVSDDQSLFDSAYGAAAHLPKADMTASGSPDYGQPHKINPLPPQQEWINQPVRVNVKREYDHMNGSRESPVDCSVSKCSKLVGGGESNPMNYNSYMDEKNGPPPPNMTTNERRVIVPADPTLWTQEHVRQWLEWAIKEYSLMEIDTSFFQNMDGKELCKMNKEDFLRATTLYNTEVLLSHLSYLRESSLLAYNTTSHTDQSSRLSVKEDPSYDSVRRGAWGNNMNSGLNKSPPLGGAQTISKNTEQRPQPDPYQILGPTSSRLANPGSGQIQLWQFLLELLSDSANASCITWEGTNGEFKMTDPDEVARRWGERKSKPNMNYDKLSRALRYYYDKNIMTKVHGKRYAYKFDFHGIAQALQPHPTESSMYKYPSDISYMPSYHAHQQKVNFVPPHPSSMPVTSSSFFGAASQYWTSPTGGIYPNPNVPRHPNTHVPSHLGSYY
# How it was run: (§1)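 After expression in yeast as GST fusions, human transcription factors were bound to glutathione beads, DNA-barcoded and mixed with a tag-only sample. The pools were incubated with 200 nmole of a 16-mer random double-stranded DNA library in Tris/NaCl/DTT/glycerol buffer (30 min, room temperature), washed and crosslinked with 0.1% formaldehyde. Proximity ligation with BsaI/T4 ligase ran for 1 h at 37 °C, before PCR amplification and sequencing on an Illumina NextSeq500. Binding signal is a hexamer's read frequency for a factor divided by its frequency for the tag-only sample.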
# ELK1 = biological target: T2, ELK1 (Homo sapiens, UniProt P19419 1-428); conditions: protein: recombinant; tags: N-terminal GST; dsDNA, one strand shown
# T2 sequence: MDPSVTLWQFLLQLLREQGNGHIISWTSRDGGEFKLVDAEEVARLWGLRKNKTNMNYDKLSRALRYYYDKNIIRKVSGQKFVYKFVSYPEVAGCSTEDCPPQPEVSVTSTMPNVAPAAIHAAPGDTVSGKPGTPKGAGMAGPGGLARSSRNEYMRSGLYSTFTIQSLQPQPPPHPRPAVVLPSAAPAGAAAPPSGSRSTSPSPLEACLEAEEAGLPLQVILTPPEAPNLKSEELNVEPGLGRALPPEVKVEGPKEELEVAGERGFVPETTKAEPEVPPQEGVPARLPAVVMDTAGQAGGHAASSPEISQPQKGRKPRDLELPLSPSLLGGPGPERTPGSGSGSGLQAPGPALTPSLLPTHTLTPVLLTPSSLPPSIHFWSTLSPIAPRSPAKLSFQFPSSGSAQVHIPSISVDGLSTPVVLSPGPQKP
# How it was run: as §1
# GABPA = biological target: T3, GABPA (Homo sapiens, UniProt Q06546 1-454); conditions: protein: recombinant; tags: N-terminal GST; dsDNA, one strand shown
# T3 sequence: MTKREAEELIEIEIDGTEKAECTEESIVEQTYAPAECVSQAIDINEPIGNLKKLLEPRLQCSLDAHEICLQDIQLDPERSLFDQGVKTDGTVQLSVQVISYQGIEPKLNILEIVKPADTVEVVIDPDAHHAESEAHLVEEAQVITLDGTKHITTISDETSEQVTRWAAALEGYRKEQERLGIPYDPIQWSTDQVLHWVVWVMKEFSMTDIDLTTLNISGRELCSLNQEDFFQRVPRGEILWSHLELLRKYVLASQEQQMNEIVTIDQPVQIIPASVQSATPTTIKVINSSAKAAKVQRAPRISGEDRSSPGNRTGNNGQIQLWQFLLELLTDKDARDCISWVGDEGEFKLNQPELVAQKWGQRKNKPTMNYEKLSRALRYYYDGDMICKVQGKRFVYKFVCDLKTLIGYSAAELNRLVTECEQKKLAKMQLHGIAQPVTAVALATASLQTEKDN
# How it was run: as §1
# ERG = biological target: T4, ERG (Homo sapiens, UniProt P11308 1-479); conditions: protein: recombinant; tags: N-terminal GST; dsDNA, one strand shown
# T4 sequence: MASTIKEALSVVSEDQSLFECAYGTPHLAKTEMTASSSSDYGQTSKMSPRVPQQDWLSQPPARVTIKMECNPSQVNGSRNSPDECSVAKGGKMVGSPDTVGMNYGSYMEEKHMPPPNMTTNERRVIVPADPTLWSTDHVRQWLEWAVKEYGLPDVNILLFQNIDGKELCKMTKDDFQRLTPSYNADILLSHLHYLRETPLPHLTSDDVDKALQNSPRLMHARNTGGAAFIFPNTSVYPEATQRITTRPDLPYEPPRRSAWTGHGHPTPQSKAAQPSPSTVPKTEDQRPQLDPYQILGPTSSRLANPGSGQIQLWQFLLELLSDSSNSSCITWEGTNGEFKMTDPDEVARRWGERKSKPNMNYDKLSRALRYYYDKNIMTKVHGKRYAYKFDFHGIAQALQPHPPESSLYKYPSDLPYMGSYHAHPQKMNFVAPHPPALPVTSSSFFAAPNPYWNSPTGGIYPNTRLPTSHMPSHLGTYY
# How it was run: as §1
# ELF1 = ELF1 (Homo sapiens, UniProt P32519 1-619); conditions: protein: recombinant; tags: N-terminal GST; dsDNA, one strand shown
# How it was run: as §1
# EHF = biological target: T5, EHF (Homo sapiens, UniProt Q9NZC4 1-300); conditions: protein: recombinant; tags: N-terminal GST; dsDNA, one strand shown
# T5 sequence: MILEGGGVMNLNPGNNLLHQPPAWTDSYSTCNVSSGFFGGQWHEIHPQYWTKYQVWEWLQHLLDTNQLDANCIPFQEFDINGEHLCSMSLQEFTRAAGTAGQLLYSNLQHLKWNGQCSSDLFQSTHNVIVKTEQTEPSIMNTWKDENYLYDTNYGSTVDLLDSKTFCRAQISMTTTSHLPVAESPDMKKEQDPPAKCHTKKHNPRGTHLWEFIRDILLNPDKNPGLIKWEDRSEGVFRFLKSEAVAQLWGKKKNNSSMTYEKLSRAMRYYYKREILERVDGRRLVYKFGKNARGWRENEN
# How it was run: as §1
# SPI1 = SPI1 (Homo sapiens, UniProt P17947 1-270); conditions: protein: recombinant; tags: N-terminal GST; dsDNA, one strand shown
# How it was run: as §1
# SPIB = SPIB (Homo sapiens, UniProt Q01892 1-262); conditions: protein: recombinant; tags: N-terminal GST; dsDNA, one strand shown
# How it was run: as §1
# ELK3 = biological target: T6, ELK3 (Homo sapiens, UniProt P41970 1-407); conditions: protein: recombinant; tags: N-terminal GST; dsDNA, one strand shown
# T6 sequence: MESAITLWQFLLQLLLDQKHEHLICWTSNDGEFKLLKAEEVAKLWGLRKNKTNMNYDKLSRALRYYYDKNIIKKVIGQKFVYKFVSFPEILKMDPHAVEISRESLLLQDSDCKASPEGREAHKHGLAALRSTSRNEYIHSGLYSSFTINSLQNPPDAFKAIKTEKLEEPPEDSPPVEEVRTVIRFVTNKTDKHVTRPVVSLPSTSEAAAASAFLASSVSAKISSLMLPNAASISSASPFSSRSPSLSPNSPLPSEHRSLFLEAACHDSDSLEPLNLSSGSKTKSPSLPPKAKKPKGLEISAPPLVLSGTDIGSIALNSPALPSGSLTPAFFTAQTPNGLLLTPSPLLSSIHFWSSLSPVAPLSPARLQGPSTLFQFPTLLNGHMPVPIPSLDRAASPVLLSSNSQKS
# How it was run: as §1
# FEV = biological target: T7, FEV (Homo sapiens, UniProt Q99581 1-238); conditions: protein: recombinant; tags: N-terminal GST; dsDNA, one strand shown
# T7 sequence: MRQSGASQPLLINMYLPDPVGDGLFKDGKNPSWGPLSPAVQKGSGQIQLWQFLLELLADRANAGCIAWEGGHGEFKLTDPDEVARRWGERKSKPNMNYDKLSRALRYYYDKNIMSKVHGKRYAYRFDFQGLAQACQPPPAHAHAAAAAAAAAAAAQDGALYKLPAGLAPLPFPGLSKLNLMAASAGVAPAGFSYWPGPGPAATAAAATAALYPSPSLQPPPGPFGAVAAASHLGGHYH
# How it was run: as §1
# ETV5 = ETV5 (Homo sapiens, UniProt P41161 1-510); conditions: protein: recombinant; tags: N-terminal GST; dsDNA, one strand shown
# How it was run: as §1
# HSF1 = HSF1 (Homo sapiens, UniProt Q00613 1-529); conditions: protein: recombinant; tags: N-terminal GST; chain copies: 3; dsDNA, one strand shown
# How it was run: as §1
# SPIC = biological target: T8, SPIC (Homo sapiens, UniProt Q8N5J4 1-248); conditions: protein: recombinant; tags: N-terminal GST; dsDNA, one strand shown
# T8 sequence: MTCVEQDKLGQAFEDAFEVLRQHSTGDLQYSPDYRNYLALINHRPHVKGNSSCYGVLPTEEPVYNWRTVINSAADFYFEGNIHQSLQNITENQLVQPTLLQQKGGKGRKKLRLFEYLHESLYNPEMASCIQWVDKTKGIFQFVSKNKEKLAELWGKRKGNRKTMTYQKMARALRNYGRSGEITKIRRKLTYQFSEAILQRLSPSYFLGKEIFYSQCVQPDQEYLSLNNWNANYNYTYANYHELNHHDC
# How it was run: as §1
# ELF4 = ELF4 (Homo sapiens, UniProt Q99607 1-663); conditions: protein: recombinant; tags: N-terminal GST; dsDNA, one strand shown
# How it was run: as §1
# ELK4 = biological target: T9, ELK4 (Homo sapiens, UniProt P28324-2 1-405); conditions: protein: recombinant; tags: N-terminal GST; dsDNA, one strand shown
# T9 sequence: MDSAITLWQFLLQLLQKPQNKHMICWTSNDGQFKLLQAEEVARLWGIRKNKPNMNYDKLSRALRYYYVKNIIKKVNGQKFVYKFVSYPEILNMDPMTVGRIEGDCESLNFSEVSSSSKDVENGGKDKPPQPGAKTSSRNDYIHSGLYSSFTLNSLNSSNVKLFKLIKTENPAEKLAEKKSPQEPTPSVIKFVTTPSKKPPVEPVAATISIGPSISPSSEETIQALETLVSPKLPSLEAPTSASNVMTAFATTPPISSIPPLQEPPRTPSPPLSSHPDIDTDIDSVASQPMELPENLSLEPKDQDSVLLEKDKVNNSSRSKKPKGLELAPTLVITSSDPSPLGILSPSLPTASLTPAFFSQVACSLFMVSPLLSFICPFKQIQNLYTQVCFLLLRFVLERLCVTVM
# How it was run: as §1
# ETV2 = biological target: T10, ETV2 (Homo sapiens, UniProt O00321 1-342); conditions: protein: recombinant; tags: N-terminal GST; dsDNA, one strand shown
# T10 sequence: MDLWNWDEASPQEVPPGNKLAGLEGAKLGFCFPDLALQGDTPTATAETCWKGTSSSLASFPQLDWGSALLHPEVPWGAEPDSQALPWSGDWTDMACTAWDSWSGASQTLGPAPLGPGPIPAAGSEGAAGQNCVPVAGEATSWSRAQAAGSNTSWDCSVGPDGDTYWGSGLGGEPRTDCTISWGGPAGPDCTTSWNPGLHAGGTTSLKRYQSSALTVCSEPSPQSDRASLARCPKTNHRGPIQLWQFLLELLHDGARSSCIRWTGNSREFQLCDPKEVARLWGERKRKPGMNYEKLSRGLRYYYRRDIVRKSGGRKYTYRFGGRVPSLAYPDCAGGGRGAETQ
# How it was run: as §1
# ELF3 = biological target: T11, ELF3 (Homo sapiens, UniProt P78545 1-371); conditions: protein: recombinant; tags: N-terminal GST; dsDNA, one strand shown
# T11 sequence: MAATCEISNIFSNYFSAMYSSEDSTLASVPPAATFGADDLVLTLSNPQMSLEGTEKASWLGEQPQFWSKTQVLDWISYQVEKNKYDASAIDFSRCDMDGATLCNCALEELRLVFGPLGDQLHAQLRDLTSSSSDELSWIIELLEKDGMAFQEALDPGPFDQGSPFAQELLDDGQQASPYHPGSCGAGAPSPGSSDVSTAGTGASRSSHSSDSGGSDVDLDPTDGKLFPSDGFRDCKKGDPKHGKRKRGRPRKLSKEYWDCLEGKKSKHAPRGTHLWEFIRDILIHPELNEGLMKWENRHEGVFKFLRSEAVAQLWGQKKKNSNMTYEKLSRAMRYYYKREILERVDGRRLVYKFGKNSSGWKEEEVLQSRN
# How it was run: as §1
# CRX = CRX (Homo sapiens, UniProt O43186 1-299); conditions: protein: recombinant; tags: N-terminal GST; dsDNA, one strand shown
# How it was run: as §1
# ETV1 = ETV1 (Homo sapiens, UniProt P50549 1-477); conditions: protein: recombinant; tags: N-terminal GST; dsDNA, one strand shown
# How it was run: as §1
# ELF4, sequence (Q99607 whole entry): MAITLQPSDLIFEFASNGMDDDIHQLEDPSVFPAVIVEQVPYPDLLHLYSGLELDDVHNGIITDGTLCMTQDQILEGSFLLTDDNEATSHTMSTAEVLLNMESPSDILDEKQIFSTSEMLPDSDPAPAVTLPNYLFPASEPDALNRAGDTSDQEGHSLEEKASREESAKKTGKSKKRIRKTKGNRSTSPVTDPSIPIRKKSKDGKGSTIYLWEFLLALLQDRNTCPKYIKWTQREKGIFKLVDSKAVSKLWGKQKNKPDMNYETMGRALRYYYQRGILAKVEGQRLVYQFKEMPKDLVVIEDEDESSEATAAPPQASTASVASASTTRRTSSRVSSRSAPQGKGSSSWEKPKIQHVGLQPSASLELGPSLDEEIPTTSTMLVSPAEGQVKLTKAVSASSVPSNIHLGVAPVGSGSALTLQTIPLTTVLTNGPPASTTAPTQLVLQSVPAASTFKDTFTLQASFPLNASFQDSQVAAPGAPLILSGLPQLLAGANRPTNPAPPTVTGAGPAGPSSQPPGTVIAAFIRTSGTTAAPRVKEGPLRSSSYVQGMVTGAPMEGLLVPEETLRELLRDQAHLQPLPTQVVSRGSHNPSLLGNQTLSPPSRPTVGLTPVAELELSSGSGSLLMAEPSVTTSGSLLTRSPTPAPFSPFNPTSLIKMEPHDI
# SPIB, sequence (Q01892 whole entry): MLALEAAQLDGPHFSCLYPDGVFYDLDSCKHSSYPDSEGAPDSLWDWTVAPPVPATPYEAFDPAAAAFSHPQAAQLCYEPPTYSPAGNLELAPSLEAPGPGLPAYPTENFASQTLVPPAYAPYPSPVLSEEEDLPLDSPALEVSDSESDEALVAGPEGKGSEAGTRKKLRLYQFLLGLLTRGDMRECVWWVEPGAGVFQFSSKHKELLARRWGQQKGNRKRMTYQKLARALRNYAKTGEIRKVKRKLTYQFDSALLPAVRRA
# ETV5, sequence (P41161 whole entry): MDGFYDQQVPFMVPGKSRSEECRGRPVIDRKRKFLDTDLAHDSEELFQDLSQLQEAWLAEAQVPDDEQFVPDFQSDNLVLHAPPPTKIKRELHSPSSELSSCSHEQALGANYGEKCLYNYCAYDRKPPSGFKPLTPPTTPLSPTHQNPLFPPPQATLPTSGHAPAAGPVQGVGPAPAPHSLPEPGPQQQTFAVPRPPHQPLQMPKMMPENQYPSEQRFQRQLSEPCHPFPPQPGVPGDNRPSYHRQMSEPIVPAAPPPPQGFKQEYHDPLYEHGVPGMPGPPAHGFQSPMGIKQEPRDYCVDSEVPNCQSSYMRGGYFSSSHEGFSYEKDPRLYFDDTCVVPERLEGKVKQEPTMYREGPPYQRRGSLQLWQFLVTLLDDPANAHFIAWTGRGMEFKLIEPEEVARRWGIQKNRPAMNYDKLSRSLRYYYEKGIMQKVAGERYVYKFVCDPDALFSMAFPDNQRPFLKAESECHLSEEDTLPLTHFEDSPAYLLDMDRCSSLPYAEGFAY
# ELF1, sequence (P32519 whole entry): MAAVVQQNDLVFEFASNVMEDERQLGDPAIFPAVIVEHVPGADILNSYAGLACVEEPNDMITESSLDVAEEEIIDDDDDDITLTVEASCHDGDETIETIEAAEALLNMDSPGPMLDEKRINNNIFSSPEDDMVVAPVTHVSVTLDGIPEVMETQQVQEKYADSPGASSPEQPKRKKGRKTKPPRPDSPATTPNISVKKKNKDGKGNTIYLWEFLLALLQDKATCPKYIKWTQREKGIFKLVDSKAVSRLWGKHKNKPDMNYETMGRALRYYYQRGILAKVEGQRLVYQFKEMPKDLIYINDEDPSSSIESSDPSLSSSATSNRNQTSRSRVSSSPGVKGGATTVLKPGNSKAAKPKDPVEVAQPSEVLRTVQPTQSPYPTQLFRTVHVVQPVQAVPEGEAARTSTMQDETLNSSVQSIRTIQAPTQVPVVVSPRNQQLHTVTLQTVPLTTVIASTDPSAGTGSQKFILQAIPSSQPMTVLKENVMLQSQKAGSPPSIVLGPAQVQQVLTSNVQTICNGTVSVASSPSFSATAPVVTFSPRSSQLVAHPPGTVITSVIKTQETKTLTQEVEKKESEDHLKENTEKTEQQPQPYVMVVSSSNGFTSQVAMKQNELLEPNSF
# ETV1, sequence (P50549 whole entry): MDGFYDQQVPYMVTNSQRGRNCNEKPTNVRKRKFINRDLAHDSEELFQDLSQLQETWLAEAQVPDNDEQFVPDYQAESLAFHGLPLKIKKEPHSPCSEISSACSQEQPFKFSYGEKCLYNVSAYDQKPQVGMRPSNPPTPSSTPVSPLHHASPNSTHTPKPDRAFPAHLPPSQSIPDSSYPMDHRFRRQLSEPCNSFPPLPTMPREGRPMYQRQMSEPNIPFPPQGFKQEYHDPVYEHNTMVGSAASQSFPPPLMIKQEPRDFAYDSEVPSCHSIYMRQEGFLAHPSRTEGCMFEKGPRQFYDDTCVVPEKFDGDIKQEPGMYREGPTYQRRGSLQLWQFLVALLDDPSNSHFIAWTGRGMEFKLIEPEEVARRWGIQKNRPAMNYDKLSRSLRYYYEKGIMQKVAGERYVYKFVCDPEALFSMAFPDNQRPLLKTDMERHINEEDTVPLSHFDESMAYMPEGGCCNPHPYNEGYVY
# CRX, sequence (O43186 whole entry): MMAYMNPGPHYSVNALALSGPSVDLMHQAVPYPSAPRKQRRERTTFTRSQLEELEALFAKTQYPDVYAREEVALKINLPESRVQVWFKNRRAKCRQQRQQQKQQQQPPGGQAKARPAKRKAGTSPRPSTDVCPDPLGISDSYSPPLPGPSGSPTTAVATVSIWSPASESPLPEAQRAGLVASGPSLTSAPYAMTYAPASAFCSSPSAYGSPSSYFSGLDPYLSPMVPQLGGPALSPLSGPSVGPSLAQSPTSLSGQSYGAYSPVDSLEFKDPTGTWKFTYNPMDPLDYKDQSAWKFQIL
# HSF1, sequence (Q00613 whole entry): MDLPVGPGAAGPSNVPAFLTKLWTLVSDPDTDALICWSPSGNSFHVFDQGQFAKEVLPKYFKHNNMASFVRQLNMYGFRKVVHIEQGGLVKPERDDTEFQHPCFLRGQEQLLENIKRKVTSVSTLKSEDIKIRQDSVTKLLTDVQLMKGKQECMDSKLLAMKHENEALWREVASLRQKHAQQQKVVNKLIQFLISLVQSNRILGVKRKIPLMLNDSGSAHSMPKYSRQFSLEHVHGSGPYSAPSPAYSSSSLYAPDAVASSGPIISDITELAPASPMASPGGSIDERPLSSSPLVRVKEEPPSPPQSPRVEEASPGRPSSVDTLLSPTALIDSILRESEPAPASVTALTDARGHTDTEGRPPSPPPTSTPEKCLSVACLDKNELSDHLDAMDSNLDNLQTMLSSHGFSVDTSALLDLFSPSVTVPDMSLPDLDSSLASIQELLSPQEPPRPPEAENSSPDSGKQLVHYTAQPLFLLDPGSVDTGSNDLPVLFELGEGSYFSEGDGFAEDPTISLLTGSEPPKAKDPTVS
sequence,measurement,setting,value
TGAATT,binding signal,FLI1,"1.15 fold enrichment (6-mer frequency, TF over GST control)"
same,binding signal,ELK1,"1.09 fold enrichment (6-mer frequency, TF over GST control)"
same,binding signal,GABPA,"1.19 fold enrichment (6-mer frequency, TF over GST control)"
same,binding signal,ERG,"1.17 fold enrichment (6-mer frequency, TF over GST control)"
same,binding signal,ELF1,"1.1 fold enrichment (6-mer frequency, TF over GST control)"
same,binding signal,EHF,"1.17 fold enrichment (6-mer frequency, TF over GST control)"
same,binding signal,SPI1,"1.22 fold enrichment (6-mer frequency, TF over GST control)"
same,binding signal,SPIB,"1.19 fold enrichment (6-mer frequency, TF over GST control)"
same,binding signal,ELK3,"1.06 fold enrichment (6-mer frequency, TF over GST control)"
same,binding signal,FEV,"1.18 fold enrichment (6-mer frequency, TF over GST control)"
same,binding signal,ETV5,"1.15 fold enrichment (6-mer frequency, TF over GST control)"
same,binding signal,HSF1,"1.23 fold enrichment (6-mer frequency, TF over GST control)"
same,binding signal,SPIC,"1.34 fold enrichment (6-mer frequency, TF over GST control)"
same,binding signal,ELF4,"1.16 fold enrichment (6-mer frequency, TF over GST control)"
same,binding signal,ELK4,"1.01 fold enrichment (6-mer frequency, TF over GST control)"
same,binding signal,ETV2,"1.19 fold enrichment (6-mer frequency, TF over GST control)"
same,binding signal,ELF3,"1.12 fold enrichment (6-mer frequency, TF over GST control)"
same,binding signal,CRX,"1.38 fold enrichment (6-mer frequency, TF over GST control)"
same,binding signal,ETV1,"1.23 fold enrichment (6-mer frequency, TF over GST control)"
